# Source: ChEMBL document CHEMBL1961873, “Compounds: GSK PKIS; Assays: Nanosyn kinase panel” (2012)
# Molecular target: Tyrosine-protein kinase Fes/Fps (Homo sapiens) (UniProt P07332)
# Conditions: at 1 µM
# 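Also: mean inhibition of FES from the GSK PKIS kinase inhibitor screening set, assayed by Nanosyn.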
# Tyrosine-protein kinase Fes/Fps (Homo sapiens), sequence (P07332 whole entry): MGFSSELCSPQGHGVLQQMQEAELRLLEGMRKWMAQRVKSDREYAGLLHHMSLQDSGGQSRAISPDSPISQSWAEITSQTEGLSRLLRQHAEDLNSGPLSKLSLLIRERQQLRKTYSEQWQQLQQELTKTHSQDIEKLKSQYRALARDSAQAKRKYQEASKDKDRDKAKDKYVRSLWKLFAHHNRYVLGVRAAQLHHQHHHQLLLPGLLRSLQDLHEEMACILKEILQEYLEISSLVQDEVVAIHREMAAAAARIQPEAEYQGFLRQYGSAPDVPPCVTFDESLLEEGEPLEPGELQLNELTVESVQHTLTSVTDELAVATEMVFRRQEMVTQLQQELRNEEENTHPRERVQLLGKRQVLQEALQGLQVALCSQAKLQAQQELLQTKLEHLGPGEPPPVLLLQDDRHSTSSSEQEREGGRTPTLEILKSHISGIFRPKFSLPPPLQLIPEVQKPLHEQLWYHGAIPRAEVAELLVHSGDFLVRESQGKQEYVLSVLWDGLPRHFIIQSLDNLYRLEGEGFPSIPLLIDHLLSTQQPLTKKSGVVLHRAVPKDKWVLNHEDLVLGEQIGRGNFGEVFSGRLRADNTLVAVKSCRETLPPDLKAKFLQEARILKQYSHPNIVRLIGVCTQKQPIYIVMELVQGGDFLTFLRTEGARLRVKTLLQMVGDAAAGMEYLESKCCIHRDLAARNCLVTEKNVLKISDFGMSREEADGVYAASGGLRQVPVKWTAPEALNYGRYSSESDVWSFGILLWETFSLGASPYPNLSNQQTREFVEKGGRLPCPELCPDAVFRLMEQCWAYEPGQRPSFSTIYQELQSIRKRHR
row,Structure (SMILES),inhibition [%]
1,CCn1c(-c2nonc2N)nc2ccc(F)cc21,2.83
2,[O-][S+]1CCN(Cc2ccc(-c3ccc4ncnc(Nc5ccc(OCc6ccccc6)c(Cl)c5)c4c3)o2)CC1,1.62
3,N#Cc1cccc(Nc2nccc(-c3cnn4ncccc34)n2)c1,34.3
4,CS(=O)(=O)CCNCc1nc(-c2ccc3ncnc(Nc4ccc(OCc5cccc(C(F)(F)F)c5)cc4)c3c2)cs1,3.22
5,COC(=O)c1ccc2c(c1)C(=Cc1cc(Br)c(O)c(Br)c1)C(=O)N2,4.01
6,NS(=O)(=O)c1cccc(-c2cc3ccncc3cc2OCc2ccccc2)c1,7.11
7,COc1ccc(-c2nn3ncccc3c2-c2ccnc(Nc3cccc(C(F)(F)F)c3)n2)cc1,2.54
8,Cc1cc(O)cc(C)c1/C=C/c1cncc(C(=O)N(C)C)c1,1.31
9,COc1cc(/C=N/Nc2ncnc3c2cnn3C(C)C)ccc1O,5.37
10,CCOc1nccc2c1nc(-c1nonc1N)n2CC,2.14
11,Oc1cccc(-c2nc(-c3ccccc3)[nH]c2-c2ccncc2)c1,1.64
12,Nc1nccc(C#Cc2cncnc2Nc2ccc(OCc3cccc(F)c3)c(Cl)c2)n1,4.65
13,Cc1ccc2c(-c3ccnc(Nc4ccc5c(c4)OCCO5)n3)c(-c3ccc(C(F)(F)F)cc3)nn2n1,0.4
14,CS(=O)(=O)Nc1cccc(-c2ccc3c(NC(=O)C4CC4)n[nH]c3c2)c1,1.23
15,Cc1cc(-c2ccccn2)cc(C)c1/C=C/c1cncc(-c2nn[nH]n2)c1,5.62
16,CN(C)CCCn1c(-c2nonc2N)nc2cnccc21,2.95
17,Cc1cc(Cl)cc2c1NC(=O)C2=NNc1ccc(S(N)(=O)=O)cc1,0.42

row,Structure (SMILES),inhibition [%]
1,CN(c1ccc(NC(=O)Nc2ccc(OC(F)(F)F)cc2)cc1)c1ccnc(Nc2cccc(S(N)(=O)=O)c2)n1,21.8
2,COc1cc2ncn(-c3cc(OCc4ccccc4S(C)(=O)=O)c(C#N)s3)c2cc1OC,3.13
3,Cc1ccc(O)cc1Nc1ccnc2ccc(S(C)(=O)=O)cc12,39.4
4,CN1CCN(C(=O)c2ccc(NC(=O)Nc3ccc(N(C)c4ccnc(Nc5ccc(CS(C)(=O)=O)cc5)n4)cc3)cc2)CC1,43.4
5,COC(=O)Nc1nc2cc(Oc3ccc(NC(=O)Nc4cccc(Br)c4)cc3)ccc2[nH]1,2.25
6,NS(=O)(=O)c1ccc(N/N=C2\C(=O)Nc3ccc(Cl)cc32)cc1,2.84
7,Cc1nc(-c2ccccc2)n2nc(NCCCN3CCOCC3)ncc12,3.03
8,COc1cc(Nc2nccc(-c3cnn4ncccc34)n2)cc(OC)c1,53.2
9,NS(=O)(=O)c1cccc(Nc2cc(-c3ccc(F)cc3)n[nH]2)c1,2.7
10,COc1ccc2ncnc(Nc3ccc(OCc4ccccc4)cc3)c2c1,1.33
11,Cc1ccc2c(c1)/C(=N/Nc1ccc(S(N)(=O)=O)cc1)C(=O)N2,0.85
12,Cc1ccc(C(=O)NC2CC2)cc1-c1ccc2[nH]ncc2c1,-3.34
13,NS(=O)(=O)c1ccc(NC=C2C(=O)Nc3ccc4ncsc4c32)cc1,17.1
14,CCS(=O)(=O)c1ccc(OC)c(Nc2ncc(-c3cccc(OC)c3)o2)c1,2.42
15,c1ccc(Cc2nc3ccc(Nc4ncnc5ccccc45)cc3[nH]2)cc1,3.02
16,NC(=O)c1cccc(Nc2nccc(Nc3cccc(F)c3)n2)c1,7.67
17,CCCN1CCCC(c2ccc(Nc3nc(Nc4cc(F)ccc4C(N)=O)c4cc[nH]c4n3)c(OC)c2)C1 (centres undefined),81.3
